Compound activity (PubChem BioAssay)
In the library only some 1.9% were active in any assay of this set; here they are far more common.
FPRL1 binder – human FPRL1 ligands by binding competition, primary screen, cell-based, FPR counter-screen, flow cytometry. N-formyl peptide receptor 2 (Homo sapiens), P25090. FPRL1-expressing cells, fluorescent ligand binding inhibition. inhibition, % (no concentration beside the values). 24,000 tested, 0.3% active. AID 441, 2006;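 also: 0% = buffer alone and 100% = receptor blocker peptide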
Proteasome disasm – inhibitors of ATP-driven 26S proteasome dissociation, primary screen, biochemical, bead-based flow cytometry, GFP-tagged proteasome. 24,000 tested, 0.2% active. inhibition of disassembly, % (concentration not given with the values). AID 751, 2007. anti-FLAG beads, GFP-proteasome disassembly;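 active = inhibition of disassembly above about 33%, limit read from the data; inconclusive = likely self-fluorescent, control bead median signal at least 40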;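 also: plate controls were ATP control with full disassembly for no effect and ATP-gamma-S intact proteasomes for full effect; higher percent means more bead fluorescence retained so stronger block of disassembly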
FPR ligand – human FPR ligands by binding competition, primary screen, cell-based, FPRL1 counter-screen, flow cytometry. inhibition, % (concentration not given with the values). AID 440, 2006. fMet-Leu-Phe receptor (Homo sapiens), P21462. 24,000 tested, 0.74% active. FPR-expressing cells, fluorescent ligand binding;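 also: 0% = buffer wells and 100% = receptor blocker peptide wells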
Jurkat autofluor – compound autofluorescence on Jurkat cells, primary screen, artefact control for VLA-4 allosteric ligand project, cell-based, flow cytometry; active compounds read high; 1 = vehicle-only cell background; fluorescence ratio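 (tested at 10 µM compound in the well)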; 24,000 tested, 0.61% active; AID 576, 2007;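 active = fluorescence ratio above 2.44, which is 1 plus 3 SD of all ratios; inconclusive = signal too bright to measure linearly, ratio around 10 or more; inactive = fluorescence ratio below 2.44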;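 also: green fluorescence of cells measured with 488 nm excitation and 530 nm emission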
VLA-4 agonist – enhancers of LDV-FITC binding to VLA-4 integrin, primary screen, Jurkat cells, flow cytometry | 24,000 tested, under 10 active | Integrin alpha-4 (Homo sapiens), P13612 | activation, % at 10 µM (by protocol);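 active = fluorescent ligand binding to cells raised by more than 40% of the manganese-induced maximum; inconclusive = compound's own fluorescence above 85% of the ligand control signal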;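 also: 0% = ligand binding without compound and 100% = manganese-stimulated maximal binding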
VLA-4 antagonist – inhibitors of LDV-FITC binding to Mn2+-activated VLA-4, primary screen, Jurkat cells; Integrin alpha-4 (Homo sapiens), P13612; LDV-FITC binding with Mn2+, flow cytometry; 100% = Mn2+-driven binding gain fully reversed; 24,000 tested, 0.2% active; inhibition, % at 10 µM (by protocol);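 active = inhibition above 50%; inconclusive = compound itself fluorescent, judged against control cell fluorescence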;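 also: 0% = Mn2+ stimulated cells lacking compound and 100% = ligand binding without Mn2+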
* = called active by the depositor; ? = inconclusive; / = no result given. Rule as the data show it, unless noted: active = inhibition above about 30%; inconclusive = no clear call, values can overlap the other calls; inactive = below that.

SMILES	FPRL1 binder	Proteasome disasm	FPR ligand	Jurkat autofluor	VLA-4 agonist	VLA-4 antagonist
Cc1[nH]n2c(=O)c3c(nc2c1-c1ccccc1)CCC3	-3	/	40*	/	/	/
O=C(NCc1cccnc1)C1c2ccccc2C(=O)N1C1CCCCCCC1 (centres undefined)	13	0	48*	1	-20	20
Cc1cc(-c2ccccc2)c2c3c(cn2n1)c(=O)n(C)c(=O)n3C	2	0	-3	1	-18	8
COc1cccc(-n2nnc3c(=O)n(CC(=O)N4CCC(Cc5ccccc5)CC4)cnc32)c1	-3	1	-1	1.1	-5	74*
COc1cccc(-c2nc(-c3ccc(NC(=O)Cc4ccccc4OC)cc3)no2)c1	-6	-1	3	1	-8	9
S=C(c1ccc(N2CCOCC2)cc1)N1CCCCC1	2	0	-10	1	8	-10
COc1ccccc1OCc1ccc(C(=O)N2CCN3CCCC3C2)cc1 (centres undefined)	-6	2	-5	0.91	7	-16
CCOC(=O)c1ccc(NC(=O)N2CCN(Cc3cccc(F)c3)CC2)cc1	-3	0	-16	1	-6	-2
CSc1ccccc1NS(=O)(=O)c1ccccc1	29	-1	31*	1	2	-22
Cc1ccnc2c(N3C(=O)C4C5C=CC(C5)C4(C)C3=O)cccc12 (centres undefined)	4	0	3	1.1	2	2
COc1ccc(C(CC(=O)O)NC(=O)C2CCCCC2)cc1 (centres undefined)	4	0	0	1.1	-4	40
CCCCCOC(=O)Cn1c(=O)oc2ccccc21	23	-2	31*	1	-3	-23
CCC(=O)Nc1ccc(S(=O)(=O)N2CCc3ccccc3C2)cc1	2	1	6	1	-5	-4
Cc1ccc(/C(O)=C2/C(=O)C(=O)N(CCCn3ccnc3)C2c2ccccn2)cc1 (centres undefined)	-1	/	-29	/	/	/
COC(=O)c1cccnc1-n1c(=O)c2cccnc2n(Cc2ccc(Cl)cc2)c1=O	2	3	-4	1.1	-7	-8
COc1cccc(N2C(=O)C3ON(c4ccccc4)C(c4cccs4)C3C2=O)c1 (centres undefined)	-3	2	39*	1.4	?	?
COc1ccccc1-n1c(N)c(C(N)=O)sc1=S	-1	-1	3	1.1	-3	-6
COc1cc(C2C(C(=O)c3ccc(C)o3)=C(O)C(=O)N2c2cc(C)on2)cc(Br)c1O (centres undefined)	2	1	28	1	0	-8
COc1ccc(C2C(C(=O)c3cccs3)=C(O)C(=O)N2c2nncs2)cc1 (centres undefined)	-5	/	19	/	/	/
COc1ccc(NC(=O)C2C(=O)NC3(C)CC2c2ccccc2O3)cc1 (centres undefined)	30*	-2	12	1.1	1	-2
Cc1ccc(C2CC(c3ccccc3Cl)n3nc(N)nc3N2)cc1 (centres undefined)	-3	-1	-2	1.1	1	-2
Cc1ccc(/C(O)=C2\C(=O)C(=O)N(c3cc(C)on3)C2c2cccc(Br)c2)cc1 (centres undefined)	27	/	40*	/	/	/
CCOc1cc(C2C(C(=O)c3ccc(C)o3)=C(O)C(=O)N2CCc2ccccc2)ccc1O (centres undefined)	-9	/	90*	/	/	/
CCn1c(C)cc(=S)c2ccccc21	-2	2	5	1.5	-1	5
COCCN1Cc2cccc(C(=O)Nc3cccc(C)c3C)c2C1=O	-11	0	-4	1	4	-10
SMILES	FPRL1 binder	Proteasome disasm	FPR ligand	Jurkat autofluor	VLA-4 agonist	VLA-4 antagonist
CCOC(=O)N1CCN(C(=O)CCc2c(C)nc3nc(C)nn3c2C)CC1	-3	-1	-6	1	-2	16
COc1ccccc1N1CCN(C(=O)c2sc3nc(-c4ccccc4)cn3c2C)CC1	-10	1	-4	3.2*	?	?
O=C(C1=C(O)C(=O)N(Cc2ccco2)C1c1ccccc1)c1cccs1 (centres undefined)	-9	/	71*	/	/	/
O=C(Nc1nnc(-c2ccccc2Cl)o1)c1ccc(S(=O)(=O)N2CCCCCC2)cc1	-5	1	31*	1.1	2	-10
O=C(Cn1cnc2c(cnn2-c2ccc(F)cc2)c1=O)OCc1ccccc1	54*	-1	40*	1.1	0	-4
CCCn1cnc2c(cnn2-c2ccc(F)cc2)c1=O	-2	1	0	1	0	-17
COC(=O)c1ccc2c(c1)NC(=O)C(N1CCCC1)S2 (centres undefined)	-12	20	-17	5*	?	?
CCOC(=O)C1CCN(CC(O)COc2ccc(C(C)=O)cc2)CC1 (centres undefined)	27	1	35*	0.99	2	-23
CC1Cc2ccccc2N1C(=O)c1cc2c(=O)n3ccccc3nc2n1C (centres undefined)	-3	-2	-1	1.3	?	?
COc1ccc(-c2cn3cccnc3n2)cc1NC(=O)c1ccc(Br)o1	10	2	3	1.1	-1	1
C/C(=N\O)C(=O)NCc1ccncc1	4	-4	-6	6.2*	?	?
CCOC(=O)N1CCC(Nc2nc3ccccc3n3cnnc23)CC1	-4	0	-3	0.99	0	6
CCc1ccc(CNC(=O)CN2C(=O)COc3ccccc32)cc1	0	0	-6	1.1	-3	52*
COc1cccc(-n2nnc3c(=O)n(CC(=O)N4CCC(C)CC4)cnc32)c1	-3	0	-4	1	-2	-2
COc1cccc(NS(=O)(=O)c2ccc(Br)s2)c1	?	2	?	2.9*	?	?
Cc1ccc(C)c(-n2c(CNC(=O)c3ccco3)nnc2SCC(=O)Nc2nccs2)c1	1	0	3	0.93	0	-26
CCOCC(=O)Nc1ccc(-c2cn3cccnc3n2)cc1	2	2	2	0.97	5	17
CCOC(=O)c1c(C)oc2c1c1c(c3ccccc32)OCN(Cc2ccccn2)C1	/	/	/	1.1	-14	79*
C=CCn1c(=O)/c(=C/c2ccc(O)cc2)s/c1=C(/C#N)c1nnc2n1CCCCC2	-11	7	-14	3.7*	?	?
